These results are taken from PubChem BioAssay (NCI).

What all share (assay): NCI-60 one-dose screen, 48 h (100 = growth as untreated, 0 = no growth, -100 = all killed)
Assay [1] deals with NCI-H23 lung. As to conditions: 10 µM unless noted.
Assay [2] deals with NCI-H226 lung. As to conditions: 10 µM unless noted.
In assay [3] the test system is NCI-H322M lung. The settings on record: 10 µM unless noted.
Assay [4] has as its system HOP-62 NSCLC. As to conditions: 10 µM unless noted.
Assay [5] concerns NCI-H460 lung. As to conditions: 10 µM unless noted.
Assay [6] concerns HOP-92 NSCLC. As to conditions: 10 µM.
In assay [7] the test system is NCI-H522 lung. As to conditions: 10 µM unless noted.
For assay [8], the system named is A549/ATCC NSCLC. As to conditions: 10 µM unless noted.
Assay [9] relates to 786-0 renal. As to conditions: 10 µM unless noted.
The test system of assay [10] is COLO 205 colon. As to conditions: 10 µM unless noted.

Structures are written as SMILES. The panel holds about 83,000 compounds, 20% with a hit somewhere; the sample as a whole holds those more often.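 Activity criterion: percent growth below 10, measured after cells in 96-well plates were exposed to a single compound concentration for 48 hours.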 Values without a mark were called inactive. Calls of active or inactive are those of the source.

Take `Cc1ccc(-c2nn(-c3ccccc3)cc2/C=C/C(=O)c2ccc(NC(=O)CCCCCCC(=O)NO)cc2)cc1`: the growth in [1] was 93.6%; in assay [2], 95.8%; in [3] it was 83.9%; in assay [4], 86.4%; in assay [5] it was 68.1%; in assay [6], 96.4%. Moreover, the growth is 40.4% in assay [7], 76.9% in [8], 56.8% in assay [9] and 96.2% in assay [10].
Take `O=C(NNc1nc2cc(F)c(F)cc2n2c(CN3CC4CNCC4C3)ccc12)c1ncccn1` (stereo not given): the growth in assay [1] is 26%; in assay [2], 10.6%; in assay [3] it was 27.8%; in assay [4], 0.597% (active); in [5], 2.27% (active); in assay [6], 20.2%. In addition, the growth in [7] is 0.166% (active); in [8], 15.2%; in assay [9], 9.75% (active); in assay [10] it was 9.36% (active).
As for `O=C(NNc1nc2cc(F)ccc2n2c(CN3CCC(O)C3)ccc12)c1cnccn1` (stereo not given), the growth in assay [1] is 20.2%; in [2], 18.8%; in assay [3] it was 24.8%; in assay [4], 14.6%; in assay [5], 5.14% (active); in [6] it was 23.2%. Also, the growth is -0.38% (active) in [7], 15.2% in assay [8], 16.2% in assay [9] and 8.58% (active) in assay [10].
Turning to `O=C(O)c1ccc(-n2cc(CNc3cccc(Cl)c3)c(-c3ccc(F)cc3)n2)cc1`, the growth in assay [1] was 101%; in [2], 112%; in assay [3] it was 103%; in assay [4], 101%; in [5] it was 98%; in assay [6] it was 105%. Further, the growth is 92.2% in [7], 92.7% in assay [8], 110% in assay [9] and 120% in assay [10].
Take `CCCCCc1ccc(S(=O)(=O)Nc2cccc(-c3csc(NCCN4CCN(C)CC4)n3)c2)cc1`: the growth in assay [1] is 84%; in [2], 96.7%; in assay [3], 82.9%; in assay [4], 89.4%; in assay [5], -9.25% (active); in assay [6], 71.2%. In addition, the growth in assay [7] is 90.2%; in [8], 72.6%; in assay [9] it was 60.3%; in assay [10], 22.2%.
Take `CS(=O)(=O)Nc1cc(-c2ccc3ncc(C#N)c(N[C@H](CO)c4ccccc4)c3c2)cnc1Cl`: the growth is 45.2% in [1]; 56.2% in assay [2]; 78.3% in assay [3]; 46.8% in [4]; 74.3% in assay [5]; -2.14% (active) in assay [6]. In addition, the growth in assay [7] is 25.7%; in assay [8], 83.5%; in assay [9], 54.8%; in assay [10], 57%.
For `O=C(NNc1nc2cc(F)ccc2n2c(CN3CC4CNCC4C3)ccc12)c1cnccn1` (stereo not given), the growth in assay [1] is 35.4%; in assay [2], 25%; in [3] it was 31.8%; in [4] it was 24.9%; in [5], 4.93% (active); in [6] it was 50.8%. For the same molecule, the growth in [7] is 16.9%; in [8] it was 21.5%; in assay [9], 16.3%; in [10], 18.3%.
On to `Cn1ccnc1C(=O)/C=C/c1ccc(CNC(=O)c2ccc(Cl)cc2)cc1`, for which the growth in [1] was -7.45% (active); in assay [2] it was 4.1% (active); in assay [3], 6.29% (active); in [4], 16.3%; in assay [5], -18.9% (active); in assay [6] it was 10.3%. In addition, the growth was 7.07% (active) in assay [7], 8.09% (active) in assay [8], 12.4% in [9] and 13.6% in assay [10].
For `Cc1ccc(-n2cc(/C=N/NC(=O)c3ccncc3)c(-c3ccc(S(C)(=O)=O)cc3)n2)cc1`, the growth in [1] was 83%; in assay [2], 101%; in [3] it was 93.5%; in [4], 88.7%; in [5], 101%; in [6], 97.5%. The growth was 68.8% in assay [7], 103% in [8], 90% in [9] and 104% in assay [10].
As for `CCOP(=O)(OCC)OC[C@]12CCC(C)(C)C=C1[C@H]1CC[C@@H]3[C@@]4(C)CC[C@H](OP(=O)(OCC)OCC)C(C)(C)[C@@H]4CC[C@@]3(C)[C@]1(C)CC2`, the growth was -38.4% (active) in assay [1]; -72.3% (active) in assay [2]; 1.63% (active) in assay [3]; -38.3% (active) in [4]; -62.2% (active) in [5]; -65.2% (active) in [6]. Besides, the growth in [7] was -59.1% (active); in [8] it was -45.3% (active); in assay [9], -59.7% (active); in [10] it was -43.1% (active).
Take `N#Cc1cccc(CN2CCc3ncn(Cc4ccc(Cl)cc4)c(=O)c3C2)c1`: the growth in [1] is 26.2%; in assay [2] it was 30.4%; in assay [3], 42.9%; in [4], 31.2%; in assay [5], 13.5%; in assay [6], 30.3%. Moreover, the growth in assay [7] is 16.6%; in assay [8] it was 24.9%; in assay [9], 42.8%; in [10], 11.7%.
`Cn1ccnc1C(=O)/C=C/c1ccc(NC(=O)c2ccc(F)cc2)cc1`: the growth in [1] was 13.4%; in assay [2], 45.3%; in assay [3] it was 46.3%; in assay [4], 64.5%; in assay [5], -19.7% (active); in [6] it was 47.2%. The growth in assay [7] was 17.4%; in assay [8], 34.8%; in assay [9], 22.1%; in [10] it was 75.4%.
On to `CCN(CC)c1ccc2c(c1)Oc1nc(N)c(C#N)c(N)c1C2Sc1ccc(F)cc1` (stereo not given), for which the growth is -82.3% (active) in assay [1]; -84.8% (active) in [2]; -84.8% (active) in assay [3]; -15% (active) in assay [4]; -69.8% (active) in [5]; -36.7% (active) in assay [6]. The growth was -48.7% (active) in assay [7], -39.6% (active) in assay [8], -83.8% (active) in assay [9] and -58.5% (active) in assay [10].
Consider `O=C(CSc1nnc(-c2ccc3nc(-c4ccccc4)[nH]c3c2)o1)Nc1ccc(C(=O)/C=C/c2ccccc2)cc1`, for which the growth was 100% in assay [1]; 106% in [2]; 102% in assay [3]; 104% in assay [4]; 113% in [5]; 149% in assay [6]. In addition, the growth in assay [7] is 93.4%; in assay [8] it was 106%; in assay [9], 102%; in assay [10], 110%.
Regarding `CCN(CC)c1ccc2c(c1)Oc1nc(N)c(C#N)c(N)c1C2Sc1ccc(C)cc1` (stereo not given), the growth in assay [1] was -90% (active); in assay [2], -54.6% (active); in [3], -92.7% (active); in assay [4] it was -71% (active); in assay [5] it was -40.4% (active); in assay [6], -93.9% (active). Besides, the growth in assay [7] is -75.6% (active); in assay [8], -56.9% (active); in [9], -92.6% (active); in assay [10] it was -53.6% (active).
For the molecule `O=C(NNc1nc2cc(F)c(F)cc2n2cccc12)c1cnccn1`, the growth in assay [1] was 34.5%; in [2], 45.1%; in assay [3] it was 35%; in assay [4], 24.8%; in assay [5], 7.99% (active); in assay [6], 36.4%. Moreover, the growth in assay [7] was 13.4%; in assay [8], 24.1%; in [9] it was 30.6%; in [10], 11.9%.
Turning to `COc1c(N2CC3CCCNC3C2)c(F)cc2c(=O)c(C(=O)N/N=C/c3ccc(Br)cc3)cn(C3CC3)c12` (stereo not given), the growth in assay [1] is 88.3%; in assay [2], 91.4%; in assay [3], 89%; in assay [4] it was 88.4%; in assay [5], 86%; in assay [6] it was 57.9%. Also, the growth in assay [7] was 77.6%; in assay [8] it was 83.1%; in [9], 85.3%; in assay [10] it was 100%.
For `NS(=O)(=O)c1ccc(-n2cc(CN3CCNCC3)nn2)cc1`, the growth was 106% in [1]; 101% in assay [2]; 113% in [3]; 102% in [4]; 108% in assay [5]; 113% in assay [6]. The growth is 98.4% in assay [7], 110% in assay [8], 99.4% in assay [9] and 116% in assay [10].
Regarding `COc1cc2c(cc1OC)C(Sc1ccc(F)cc1)c1c(nc(N)c(C#N)c1N)O2` (stereo not given), the growth in [1] was -83.1% (active); in [2], -29.4% (active); in assay [3] it was -74.8% (active); in [4], 10.5%; in assay [5], -60.7% (active); in [6], -29.4% (active). Further, the growth in assay [7] was -37.7% (active); in assay [8], -30% (active); in assay [9] it was -72.3% (active); in [10] it was -45.3% (active).
With `Fc1ccc(-c2cc3nc(C(Cl)Cl)nc(-c4ccco4)n3n2)cc1`, the growth in assay [1] is 37.3%; in [2], 93.2%; in [3] it was -22.3% (active); in [4], -18.8% (active); in assay [5], -17.3% (active); in [6], -15.1% (active). Also, the growth is 89.9% in assay [7], -20.1% (active) in assay [8], 33.2% in assay [9] and -45.4% (active) in assay [10].
Turning to `CCOc1ccc(NC2=C(Cl)C(=O)c3nc(C)ccc3C2=O)cc1`, the growth is -61% (active) in [1]; -52.6% (active) in assay [2]; 32.4% in assay [3]; 72.1% in assay [4]; 13.4% in assay [5]; -87% (active) in assay [6]. Also, the growth in assay [7] is -61.6% (active); in assay [8], 46.2%; in assay [9] it was 8.39% (active); in assay [10], 98.2%.
Take `CCCCCc1ccc(S(=O)(=O)Nc2cccc(-c3csc(NC(=O)CN4CCN(C)CC4)n3)c2)cc1`: the growth in assay [1] is 95.1%; in assay [2] it was 93.3%; in [3] it was 100%; in [4], 89.5%; in assay [5] it was 21.5%; in [6], 62.3%. The growth is 89.5% in assay [7], 79.7% in assay [8], 63.8% in assay [9] and 31% in [10].
With `Oc1cccc2ccc(-c3nnc(SCc4ccc(O)c5ncccc45)n3-c3ccccc3)nc12`, the growth in assay [1] was 20.5%; in assay [2] it was 39.5%; in assay [3], 20.9%; in assay [4], 16.5%; in [5] it was 2.48% (active); in [6] it was -0.323% (active). The growth in assay [7] was 13.5%; in [8] it was 15.4%; in [9], 25.9%; in assay [10], 53.9%.
In the case of `Nc1ncc(-c2ccc3ncnc(N4CCc5cc(F)c(F)cc54)c3c2)cn1`, the growth in [1] is 38.3%; in [2], 29.1%; in [3], 33.1%; in assay [4], 13.4%; in [5] it was 18.9%; in assay [6] it was -7.6% (active). For the same molecule, the growth is 34% in assay [7], 15.6% in assay [8], 14.2% in assay [9] and 43.6% in assay [10].
`CCOc1ccccc1NC1=C(Cl)C(=O)c2nc(C)ccc2C1=O`: the growth was -67.8% (active) in [1]; 17.6% in assay [2]; 28.8% in assay [3]; 84.3% in [4]; 12.1% in assay [5]; -89.2% (active) in assay [6]. In addition, the growth in assay [7] is -43.5% (active); in [8] it was 59.1%; in [9], -88.2% (active); in assay [10], 99.2%.
In the case of `O=[N+]([O-])c1cc(/C=N/Nc2nc(N/N=C/c3ccc(Cl)c([N+](=O)[O-])c3)nc(N3CCCCC3)n2)ccc1Cl`, the growth is 81.8% in assay [1]; 61.4% in [2]; 71.3% in assay [3]; 43.7% in assay [4]; 98.7% in assay [5]; 123% in [6]. Moreover, the growth in [7] is 51.9%; in assay [8] it was 111%; in assay [9], 109%; in [10], 100%.
